Records with an inconclusive call do not appear. Activity calls are given as the source filed them. The calls were made as follows, unless noted: active = hit-call score of the fitted dose curve at least 0.9, where 1 is the maximum; inconclusive = response in the unintended direction; inactive = score below 0.9.

For experiment [1], the target named is Thyroid hormone receptor alpha (Rattus norvegicus) + Thyroid hormone receptor beta (Rattus norvegicus) (UniProt P18113+P63059). In words: TOX21_TR_LUC_GH3_Antagonist_Followup: Tox21 GH3 Thyroid Hormone Receptor Antagonism Luciferase Follow-Up Assay (AID 2283942). In a few lines:
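In a GH3 luciferase reporter line, test chemicals spanning 92 uM to 5nM final are co-incubated 24 h with 1.0 nM T3. Activity is expressed as relative luminescence units and analysed relative to DMSO.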

Experiment [2] addresses THRB (gene 7068) (UniProt P10828). Briefly: TOX21_TRB_BLA_Antagonist_Followup_ratio: Tox21 Thyroid Hormone Receptor beta Antagonism Beta-lactamase (BLA) Follow-Up Assay, Ratio (AID 2283958). In a few lines: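 Cells were plated and allowed to attach for 5 h, then dosed with compounds in DMSO at 11 concentrations for 18 h at 37C. Beta-lactamase reporter activity was measured via CCF4-AM FRET as the 460:530 nm ratio.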

Experiment [3] in a line: TOX21_TRB_BLA_Antagonist_Followup_viability: Viability Assessment in the Tox21 Thyroid Hormone Receptor beta Antagonism Beta-lactamase (BLA) Follow-Up Assay (AID 2283961). The method, boiled down:
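HEK293T cells with GAL4-human TRβ LBD and UAS-bla reporter, 3,000 cells/well in 2% charcoal-stripped FBS medium; 11-point concentrations in triplicate, 18 h at 37C. Viability from ATP by CellTiter-Glo luminescence, 30 min RT, same plates.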

Experiment [4] has as its target THRB (gene 7068) (UniProt P10828). Briefly: TOX21_TRB_COA_Antagonist_Followup_ratio: Tox21 Thyroid Hormone Receptor beta Antagonism through Coactivator Recruitment Follow-Up Assay, Ratio (AID 2283967). In a few lines: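 Coactivator (SRC-2) recruitment to purified GST-TRβ ligand-binding domain is monitored by terbium-to-fluorescein energy transfer, emission ratio 520:495 nm. DMSO wells define 0% and T3 wells 100% activity.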

Experiment [5] is described as follows: TOX21_TR_RXR_BLA_Antagonist_Followup_viability: Viability Assessment in the Tox21 Thyroid Hormone Receptor beta Retinoid X Receptor alpha (RXRa) Antagonism Beta-lactamase (BLA) Follow-Up Assay (AID 2283979). The method, boiled down:
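RXRa-UAS-bla HEK293T cells seeded 2,500/well in phenol red-free DMEM with 2% charcoal-stripped FBS, attached 5 h, then exposed to compounds at 11 concentrations in triplicate for 16 h at 37C/5% CO2. Viability read by CellTiter-Glo ATP luminescence; bidirectional fit versus DMSO.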

Experiment [6] deals with PGR (gene 5241) (UniProt P06401). Briefly: TOX21_PR_BLA_Followup_Antagonist_ratio: Tox21 HEK293 Progesterone Receptor (PR) Antagonism Beta-lactamase Follow-Up Assay, Ratio (AID 2283934).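 Also: PR-UAS-bla HEK293T cells stimulated with 1 nM R5020 agonist for 16 hr.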 The method, boiled down:
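Cells are plated, rested 6 hr, then dosed with test compound in DMSO and challenged with 1 nM promegestone. After 16 hr incubation, substrate loading for 2 h at room temperature precedes fluorescence reading; viability is measured in the same wells.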

A short description of experiment [7]: TOX21_PR_BLA_Followup_Agonist_viability: Viability Assessment in the Tox21 HEK293 Progesterone Receptor (PR) Agonism Beta-lactamase Follow-Up Assay (AID 2283935).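 Also: signal loss means lower viability so actives are cytotoxic.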 The method, boiled down:
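Cells were plated in medium with 2% charcoal-stripped FBS and rested 6 hr. Compounds in DMSO were then added for 16 hr at 37C, followed by the FRET substrate step and CellTiter-Glo luminescence after 30 min.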

Experiment [8] concerns the target PGR (gene 5241) (UniProt P06401). In words: TOX21_PR_LUC_Followup_Agonist: Tox21 HEK293 Progesterone Receptor (PR) Agonism Luciferase Follow-Up Assay (AID 2283937; active = hit-call score of the fitted dose curve at least 0.9, where 1 is the maximum; inactive = score below 0.9). In a few lines:
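Seed HEK293-PR-A-luc cells, wait 5 h, add compounds in DMSO, incubate 16 h at 37C, add ONE-Glo, read luminescence after 30 min. Activity is increase over DMSO controls; run with a viability counter-screen.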

Experiment [9] can be described thus: TOX21_PR_BLA_Followup_Antagonist_viability: Viability Assessment in the Tox21 HEK293 Progesterone Receptor (PR) Antagonism Beta-lactamase Follow-Up Assay (AID 2283936).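 Also: cells exposed to compound with R5020 agonist for 16 h; hits lower the luminescence signal meaning cytotoxicity.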 The method, boiled down:
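PR-UAS-bla HEK293T cells in medium with 2% charcoal-stripped FBS were treated with compounds plus R5020 for 16 hr at 37C. After the beta-lactamase read, CellTiter-Glo was added to the same wells and luminescence read after 30 min at room temperature.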

Experiment [10] deals with PGR (gene 5241) (UniProt P06401). In words: TOX21_PR_LUC_Followup_Antagonist: Tox21 HEK293 Progesterone Receptor (PR) Antagonism Luciferase Follow-Up Assay (AID 2283938).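 Also: curve fitted upward as signal gain over DMSO baseline despite antagonist label.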 The method, boiled down: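 HEK293-PR-A-luc cells, 3,000/well, preincubated 5 h at 37C before compound addition in DMSO; 16 h compound exposure at 37C. ONE-Glo luciferase luminescence read after 30 min at room temperature, fitted relative to DMSO baseline.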

The nature of experiment [11]: TOX21_PR_LUC_Followup_Antagonist_viability: Viability Assessment in the Tox21 HEK293 Progesterone Receptor (PR) Antagonism Luciferase Follow-Up Assay (AID 2283940). The method, boiled down: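 HEK293-PR-A-luc, 3,000 cells/well; 5 h at 37C/0% CO2; compound pin transfer; 16 h incubation; CellTiter-Glo ATP luminescence, signal loss = cytotoxicity.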
A short description of experiment [12]: TOX21_PR_LUC_Followup_Agonist_viability: Viability Assessment in the Tox21 HEK293 Progesterone Receptor (PR) Agonism Luciferase Follow-Up Assay (AID 2283941).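 Also: loss of signal means cytotoxicity so actives lower viability.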 The method, boiled down:
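Multiplexed viability endpoint of the PR agonist luciferase follow-up: HEK293-PR-A-luc cells treated 16 h at 37C, with viability scored as decrease in CellTiter-Glo ATP signal.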

A short description of experiment [13]: CCTE_Harrill_HTTr_Viability_MCF7: CCTE's 6-hour Cell Viability Assessment for the High-Throughput Transcriptomics (HTTr) Platform, in MCF-7 cells cultured in DMEM + 10% fetal bovine serum, Harrill Lab (AID 2284010; active = hit-call score of the fitted dose curve at least 0.9, where 1 is the maximum; inactive = score below 0.9). The method, boiled down: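 Read-out is propidium iodide gain of signal by high-content imaging, reflecting membrane integrity loss. Measurements are taken 6 h after dosing, eight concentrations per chemical, with DMSO serving as baseline for bidirectional curve fitting.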

Experiment [14] can be described thus: CCTE_Harrill_HTTr_CellCount_MCF7: CCTE's Cell Proliferation Assessment for the High-Throughput Transcriptomics (HTTr) Platform, Harrill Lab (AID 2284012).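 Also: cells exposed to compound for six hours; intended direction is loss of nuclei count meaning fewer cells.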 The method, boiled down: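 Cell count served as viability reporter: loss of Hoechst-stained nuclei, counted by high content imaging, marks decreased growth or survival. Exposure was 6 h in MCF-7 cells across eight concentrations, with DMSO as baseline.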

Experiment [15] has as its system Brachyury (BRA) Protein Expression, Deisenroth Lab, TBXT (gene 6862). In words: CCTE_Deisenroth_DEVTOX-GLR_legacy_Bra: (Legacy) CCTE's DevTox GLR-Endo Assay Evaluation of Brachyury (BRA) Protein Expression, Deisenroth Lab (AID 2284329; active = hit-call score of the fitted dose curve at least 0.9, where 1 is the maximum; inactive = score below 0.9). The method, boiled down:
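High-content imaging of fixed RUES2-GLR cells after a 48-hour differentiation with two compound exposures yields percent cells whose Bra signal exceeds pluripotent control median by 5x BMAD; values are baseline-corrected to DMSO.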

A short description of experiment [16]: CCTE_Deisenroth_DEVTOX-GLR_legacy_CellCount: (Legacy) Viability Assessment in CCTE's DevTox GLR-Endo Assay, Deisenroth Lab (AID 2284331; active = hit-call score of the fitted dose curve at least 0.9, where 1 is the maximum; inactive = score below 0.9). To be noted: actives raise or lower the signal. In a few lines: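 Seed RUES2-GLR 24 h; differentiate 48 h, dosing at 0 and 24 h; fix, stain nuclei; image 5 fields/well; count nuclei. Conc. 1 nM - 200 uM, single technical replicate, n=4 experiments; bidirectional fit vs 0.2% DMSO.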

The test system of experiment [17] is SRY-box transcription factor 17 (SOX17) Protein Expression, Deisenroth Lab, SOX17 (gene 64321). In words: CCTE_Deisenroth_DEVTOX-GLR_legacy_Sox17: (Legacy) CCTE's DevTox GLR-Endo Assay Evaluation of SRY-box transcription factor 17 (SOX17) Protein Expression, Deisenroth Lab (AID 2284341; active = hit-call score of the fitted dose curve at least 0.9, where 1 is the maximum; inactive = score below 0.9). To be noted: actives raise or lower the signal. The method, boiled down: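 Using the RUES2-GLR line, compounds are tested as 10-point series during 48-h defined-media differentiation. Sox17 reporter fluorescence per cell determines positivity; endpoint is percentage positive, analysed bidirectionally versus DMSO baseline.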

The subject of experiment [18] is SRY-box transcription factor 2 (SOX2) Protein Expression, Deisenroth Lab, SOX2 (gene 6657). In words: CCTE_Deisenroth_DEVTOX-GLR_legacy_Sox2: (Legacy) CCTE's DevTox GLR-Endo Assay Evaluation of SRY-box transcription factor 2 (SOX2) Protein Expression, Deisenroth Lab (AID 2284346; active = hit-call score of the fitted dose curve at least 0.9, where 1 is the maximum; inactive = score below 0.9). The method, boiled down: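 Two exposures, 24 h apart, during 48 h defined-media differentiation of seeded RUES2-GLR cells; nuclei-stained cells imaged. Sox2 positivity called at 5x BMAD above endoderm control median, DMSO median subtracted.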

In experiment [19] the test system is SRY-box transcription factor 17 (SOX17) Protein Expression, Deisenroth Lab, SOX17 (gene 64321). Briefly: CCTE_Deisenroth_DEVTOX-GLR_Endo_SOX17: CCTE's DevTox GLR-Endo Assay Evaluation of SRY-box transcription factor 17 (SOX17) Protein Expression, Deisenroth Lab (AID 2284413; active = hit-call score of the fitted dose curve at least 0.9, where 1 is the maximum; inactive = score below 0.9). In a few lines: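 Fluorescent microscopy of a SOX17 reporter in RUES2-GLR pluripotent cells scored endoderm differentiation after 48 h and two 24-h-spaced exposures. Values are percent change in SOX17+ population against 0.2% DMSO, n=4 experimental replicates.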

Experiment [20] deals with Brachyury (BRA) Protein Expression, TBXT (gene 6862). In words: CCTE_Deisenroth_DEVTOX-GLR_Endo_BRA: CCTE's DevTox GLR-Endo Assay Evaluation of Brachyury (BRA) Protein Expression, Deisenroth Lab (AID 2284417; active = hit-call score of the fitted dose curve at least 0.9, where 1 is the maximum; inactive = score below 0.9). In a few lines: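 Percent BRA+ (mesoderm) RUES2-GLR cells after 48 h differentiation with two exposures, 1 nM - 200 uM; 0.2% DMSO control subtracted.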
Experiment [21] is described as follows: CCTE_Deisenroth_DEVTOX-GLR_Endo_CellCount: Viability Assessment in CCTE's DevTox GLR-Endo Assay, Deisenroth Lab (AID 2284420; active = hit-call score of the fitted dose curve at least 0.9, where 1 is the maximum; inactive = score below 0.9). The method, boiled down:
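RUES2-GLR pluripotent cells seeded 24 h, then differentiated 48 h in defined media with two chemical exposures 24 h apart. Nuclei counted by high-content imaging; 10-point 1 nM–200 uM series; percent change versus 0.2% DMSO.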

Experiment [22] relates to SRY-box transcription factor 17 (SOX17) Protein Expression, Deisenroth Lab, SOX17 (gene 64321). Briefly: CCTE_Deisenroth_DEVTOX-GLR_Pluri_SOX17: CCTE's DevTox GLR-Pluri Assay Evaluation of SRY-box transcription factor 17 (SOX17) Protein Expression, Deisenroth Lab (AID 2284427). In a few lines:
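RUES2-GLR pluripotent cells were induced toward endoderm over 48 h and received two compound doses 24 h apart, in a 10-point series from 1 nM to 200 uM. The percentage of SOX17+ cells among total cells was measured by high-content imaging and reported minus the 0.2% DMSO control.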

Experiment [23] deals with SRY-box transcription factor 2 (SOX2) Protein Expression, Deisenroth Lab, SOX2 (gene 6657). In words: CCTE_Deisenroth_DEVTOX-GLR_Pluri_SOX2: CCTE's DevTox GLR-Pluri Assay Evaluation of SRY-box transcription factor 2 (SOX2) Protein Expression, Deisenroth Lab (AID 2284428; active = hit-call score of the fitted dose curve at least 0.9, where 1 is the maximum; inactive = score below 0.9). In a few lines: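 RUES2-GLR human pluripotent cells, two exposures 24 h apart over 48 h differentiation; 10-point series 1 nM - 200 uM. High-content imaging gives SOX2+ cells divided by cell count, reported as percent change versus 0.2% DMSO.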

The test system of experiment [24] is Brachyury (BRA) Protein Expression, Deisenroth Lab, TBXT (gene 6862). In words: CCTE_Deisenroth_DEVTOX-GLR_Pluri_BRA: CCTE's DevTox GLR-Pluri Assay Evaluation of Brachyury (BRA) Protein Expression, Deisenroth Lab (AID 2284429). The method, boiled down:
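Mesoderm readout after 48 h differentiation of human RUES2-GLR cells, dosed twice (24-h intervals) at 1 nM - 200 uM. BRA+ frequency from fluorescence imaging of fixed, nuclear-stained cells, DMSO-corrected.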

A short description of experiment [25]: CCTE_Deisenroth_DEVTOX-GLR_Pluri_CellCount: Viability Assessment in CCTE's DevTox GLR-Pluri Assay Evaluation of Total Cell Counts, Deisenroth Lab (AID 2284430; active = hit-call score of the fitted dose curve at least 0.9, where 1 is the maximum; inactive = score below 0.9). The method, boiled down:
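Cytotoxicity readout: fluorescent nuclei counts by high-content imaging, expressed as percent change relative to 0.2% DMSO. Human RUES2-GLR pluripotent line differentiated 48 h, dosed twice at 24-h intervals across 1 nM - 200 uM (10 points).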

PGR (gene 5241), sequence (P06401 whole entry, looked up): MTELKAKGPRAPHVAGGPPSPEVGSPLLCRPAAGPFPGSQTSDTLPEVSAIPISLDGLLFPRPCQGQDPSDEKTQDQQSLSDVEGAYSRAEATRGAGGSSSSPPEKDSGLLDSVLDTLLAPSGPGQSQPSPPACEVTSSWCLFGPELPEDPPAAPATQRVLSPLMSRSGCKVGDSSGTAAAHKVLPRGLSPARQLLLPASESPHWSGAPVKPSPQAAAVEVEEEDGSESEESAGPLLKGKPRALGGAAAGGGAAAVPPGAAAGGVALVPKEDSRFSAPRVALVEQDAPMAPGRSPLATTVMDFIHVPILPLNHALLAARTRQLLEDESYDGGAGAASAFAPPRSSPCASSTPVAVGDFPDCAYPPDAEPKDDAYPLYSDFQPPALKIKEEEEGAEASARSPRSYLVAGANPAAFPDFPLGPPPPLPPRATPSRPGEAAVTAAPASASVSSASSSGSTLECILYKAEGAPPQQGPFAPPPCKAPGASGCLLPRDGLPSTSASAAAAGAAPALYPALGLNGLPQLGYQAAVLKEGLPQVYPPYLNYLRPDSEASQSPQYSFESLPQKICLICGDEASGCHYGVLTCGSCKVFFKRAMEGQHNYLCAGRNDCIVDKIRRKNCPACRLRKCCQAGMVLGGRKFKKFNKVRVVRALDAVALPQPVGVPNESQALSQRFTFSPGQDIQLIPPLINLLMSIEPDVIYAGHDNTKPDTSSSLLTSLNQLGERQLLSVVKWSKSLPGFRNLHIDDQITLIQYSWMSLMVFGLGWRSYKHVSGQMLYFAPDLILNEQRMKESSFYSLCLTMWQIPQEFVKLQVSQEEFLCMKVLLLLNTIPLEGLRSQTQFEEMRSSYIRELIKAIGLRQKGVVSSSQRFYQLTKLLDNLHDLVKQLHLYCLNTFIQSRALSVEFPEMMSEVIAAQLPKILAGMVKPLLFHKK
THRB (gene 7068), sequence (P10828 whole entry, looked up, the tested form may be a part): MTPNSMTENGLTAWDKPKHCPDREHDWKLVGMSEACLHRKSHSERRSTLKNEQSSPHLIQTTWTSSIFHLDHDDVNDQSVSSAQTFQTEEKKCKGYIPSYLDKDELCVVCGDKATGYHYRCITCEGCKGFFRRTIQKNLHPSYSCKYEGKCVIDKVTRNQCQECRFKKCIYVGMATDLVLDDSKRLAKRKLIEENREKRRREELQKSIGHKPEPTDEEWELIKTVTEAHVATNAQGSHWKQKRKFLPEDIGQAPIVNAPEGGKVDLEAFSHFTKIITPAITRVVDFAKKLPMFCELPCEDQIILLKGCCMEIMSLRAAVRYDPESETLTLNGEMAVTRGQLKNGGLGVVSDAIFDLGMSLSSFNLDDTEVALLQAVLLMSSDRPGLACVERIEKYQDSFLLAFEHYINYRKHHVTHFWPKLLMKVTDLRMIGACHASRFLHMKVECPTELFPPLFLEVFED

As for `Cc1ccc(Nc2nccc(N(C)c3ccc4c(C)n(C)nc4c3)n2)cc1S(N)(=O)=O`, the AC50 (as a rule, the concentration at which the activity in the assay is half-maximal) is 31.3 µM (active) in experiment [1], 14.7 µM (active) in experiment [2], 19.2 µM (active) in experiment [3] and 19.2 µM (active) in experiment [4]. For the same molecule, the result in experiment [5] was inactive.
Turning to `C[C@]12CCC(=O)C=C1CC[C@@H]1[C@@H]2[C@@H](O)C[C@@]2(C)[C@H]1CC[C@]2(O)C(=O)CO`, the result in experiment [6] and in experiment [7] was inactive. The AC50 in experiment [8] was 1.3 µM (active).
With `COC(=O)C1=C(C)NC(C)=C(C(=O)OC(C)C)C1c1cccc2nonc12` (stereo not drawn), the values for the AC50 in experiment [6] and in experiment [10] were 19.4 µM (active) and 18.1 µM (active), respectively. In addition, the outcome in experiment [7], in [9], in [8], in [11] and in [12] was inactive.
Turning to `Cc1ccc2[nH]c3cc4c(=O)c5cc(C)ccc5[nH]c4cc3c(=O)c2c1`, the outcome in experiment [13] and in [14] was inactive.
For `Nc1cccc2c1C(=O)N(C1CCC(=O)NC1=O)C2=O` (stereo not drawn), the molecule was called inactive in experiment [15], in experiment [22] and in experiment [25]. Besides, the AC50 in experiment [16] is 0.272 µM (active); in experiment [17], 0.067 µM (active); in experiment [18], 155 µM (active); in experiment [19] it was 0.0587 µM (active); in experiment [20], 29.5 µM (active); in experiment [21], 0.281 µM (active). The AC50 is 1.04 µM (active) in experiment [23] and 25.1 µM (active) in experiment [24].

The record behind these values is PubChem BioAssay (EPA / NIEHS).
